The list is not random: actives were taken first. Their share in the collection is about 0.77%.
TNF death inh = inhibitors of TNF-alpha triggered necroptosis, primary screen, cell-based, Jurkat FADD-/-, single concentration; Jurkat FADD-/- TNF necroptosis rescue, ATP luminescence, 24 h; 0 = TNF only, 100 = no-TNF cells; activation (protection from cell death), % at 10 µM; hit rate 0.068% among 220,000;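 active means activation, meaning protection from cell death, of at least 50% relative to plate controls; inactive means activation below 50%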;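 further: necroptosis triggered by 40 ng/mL TNF-alpha added together with compound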
m-calpain inh = inhibitors of pig calpain II, primary screen, biochemical, fluorogenic peptide substrate, 1536-well; purified calpain II, 30 min; inhibition, % at 16 µM; hit rate 0.37% among 220,000; AID 1236, 2008;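 active means inhibition above about 50%, limit read from the data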
HSV augment = enhancers of HSV replication in host cells, fold increase, host cell viability; HSV replication augmentation in cells; maximum fold increase; hit rate 0.005% among 220,000; in the data active means maximum fold increase above about 1.5; tested in PC3 cells
zVAD death inh = inhibitors of zVAD-triggered necroptosis, primary screen, L929 cells. L929 zVAD necroptosis rescue, ATP luminescence, 24 h; with zVAD 60 µM. viability rescue, % at 10 µM. hit rate 0.38% among 220,000;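 active means activation, scaled between plate controls, above about 75%, limit read from the data; inactive means activation under that limit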
zVAD necrop conf = inhibitors of zVAD-triggered necroptosis in L929, confirmation, L929 cells, duplicate runs | AID 463117, 2010 | activation (protection from necroptosis), % at 10 µM | L929 zVAD-induced necroptosis rescue, ATP luminescence, 24 h | shares compounds with zVAD death inh | hit rate 16% among 760;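 active means mean protection from necroptosis of at least 50% over duplicate tests; inactive means mean protection below 50%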
A number is an active result; . = inactive; / = no result given.

SMILES	TNF death inh	m-calpain inh	HSV augment	zVAD death inh	zVAD necrop conf
CN(c1ccc(C(=O)Nc2nccs2)cc1)S(=O)(=O)c1ccccc1	.	.	.	88.6	85.9
O=C(Cn1nnc(-c2ccc(Cl)cc2)n1)NC1CCN(Cc2ccccc2)CC1	.	.	.	.	/
Cc1ccc2c(c1)C(C)CC(C)(C)N2C(=O)NC1CCCCC1 (stereo unspecified)	.	.	.	88	82
O=C(Nc1nccs1)c1ccc(NC(=O)c2ccco2)cc1	.	.	.	84.4	.
COc1ccc(CCNC(=O)C(=O)Nc2nccs2)cc1OC	.	.	.	.	/
CCOC(=O)c1oc2nc(CC(C)C)c3c(c2c1N)CCCC3	.	.	.	.	/
CC1CCCCN1CCNC(=O)c1cc2c(=O)n(C)c3ccccc3c2n1C (stereo unspecified)	.	.	.	82	.
O=C(Nc1cccc(Cl)c1N1CCOCC1)c1cccnc1Cl	.	.	.	.	/
NC(=S)N/N=C/c1coc2cc(Br)ccc2c1=O	.	.	.	.	/
Cc1ccc(NC(=S)NNC(=S)Nc2cccc(C(F)(F)F)c2)cc1	.	.	.	76	.
Cn1c(=O)n(C)c2cc([N+](=O)[O-])c(N3CCN(S(C)(=O)=O)CC3)cc21	.	.	.	.	/
C/C(=N\NC(=O)c1ccccc1)c1ccc(-n2ccnc2)cc1	.	.	.	.	/
COc1cc(/C=N/Nc2nc3ccccc3[nH]2)ccc1O	.	.	.	79	.
COCCNC(=O)c1sc2ncn(CC(=O)Nc3ccc(C)c(Cl)c3)c(=O)c2c1C	.	.	.	.	/
Cc1cc(C(=O)COC(=O)c2ccc(Br)o2)c(C)n1Cc1ccco1	.	.	.	.	/
Cc1ccc2c(c1)N(C(=O)NC1CCCCC1)C(C)(C)CC2C (stereo unspecified)	.	.	.	82	81
Cn1nnnc1SCCNCc1ccccc1F	.	.	.	.	/
Cc1cc(C)n2nc(SCc3nnc(SCc4ccccc4C)s3)nc2n1	.	.	.	.	/
CCSc1nnc(NC(=O)c2ccccc2C)s1	.	.	.	.	/
O=c1cc2c(=O)oc3cc(O)c(O)oc3c2c(O)c1O	.	.	.	.	/
Cn1c(=O)c2[nH]c(N3CCN(c4ccccn4)CC3)nc2n(C)c1=O	.	.	.	75	.
COc1cc(/C=N/Nc2nc3ccccc3[nH]2)cc(OC)c1O	.	.	.	87	.
COc1ccc(NC(=O)Nc2nc3c(s2)CCCC3)cc1	.	.	.	79.4	.
COc1cc(OC)cc(-c2cc(NC(C)=O)n[nH]2)c1	.	.	.	.	/
C=CCn1c[n+](CC(=O)c2ccc(Br)s2)c2ccccc21	.	.	.	.	/
SMILES	TNF death inh	m-calpain inh	HSV augment	zVAD death inh	zVAD necrop conf
O=C(CN1CCN(c2ccc(F)cc2)CC1)N1N=CCC1c1ccccc1 (stereo unspecified)	.	.	.	.	/
COc1ccc(Nc2nnc(-c3ccc(O)cc3)c3ccccc23)cc1	.	.	.	75.1	.
Cc1ccc(OCC(=O)Nc2ccccc2F)cc1C	.	.	.	.	/
CC(C)(C)C1CCc2nc(NC(=O)Cc3cn4ccsc4n3)sc2C1 (stereo unspecified)	.	.	.	76	.
CN1CCN(c2ccc(-c3ccnn3C(=O)Nc3ccccc3)cc2)CC1	.	.	.	84	.
Cc1nc(-c2ccccc2)sc1-c1ccn[nH]1	.	.	.	80	.
Nc1nnc(Sc2ccc(Cl)cc2[N+](=O)[O-])s1	.	.	.	.	/
C=C1C(=O)O[C@@H]2[C@H]1[C@@H](OC(=O)/C(C)=C/C)C/C(C)=C\C(=O)/C=C(\C)[C@@H]2O	.	.	.	83.8	.
CC(C)(C)c1ccc(NC(=O)COC(=O)C2(C)CC2(Cl)Cl)cc1 (stereo unspecified)	.	.	.	76.7	.
Cc1ccc2c(c1)C(C)CC(C)(C)N2C(=O)CN1CCN(C)CC1 (stereo unspecified)	.	.	.	.	/
Cc1cc(NCCCN2CCOCC2)n2ncc(-c3ccc(Cl)cc3)c2n1	.	.	.	84.4	.
COc1ccc(-c2nnc(Nc3ccc(CC(N)=O)cc3)c3ccccc23)cc1	.	.	.	.	/
O=C(c1ccc2c(c1)OCCO2)N1CCCC(CNS(=O)(=O)c2cccs2)C1 (stereo unspecified)	.	.	.	.	/
CCC(=Cc1ccc(CC)cn1)CC	.	.	.	.	/
O=C(Nc1nccs1)c1ccc(S(=O)(=O)NCC2CCCCC2)cc1	.	.	.	123	52
CCOC(=O)c1c(NC(=O)N/N=C/c2ccc(O)c(OC)c2)sc(C(C)=O)c1C	.	.	.	77.8	.
Cc1cc(NCCCn2ccnc2)n2ncc(-c3ccc(Cl)cc3)c2n1	.	.	.	.	/
Cc1c(Cl)cccc1NC(=O)Nc1cc(C(C)(C)C)nn1C	.	.	.	81.4	.
O=C(Nc1nccs1)c1ccc(N2C(=O)C3CCCCC3C2=O)cc1 (stereo unspecified)	.	.	.	.	/
CC(C)N(Cc1ccccc1)C(=O)COC(=O)/C=C/c1cnc2ccccc2n1	.	.	.	.	/
O=C(Cc1cccs1)N1CCN=C1SCc1ccc(Br)cc1	.	.	.	.	/
CC(=O)c1ccc(OCCCC(=O)Nc2ccc(C)c(S(=O)(=O)N(C)C)c2)cc1	.	.	.	.	/
C/C=C(/C)C(=O)O[C@H]1[C@@H](O)c2c(ccc3ccc(=O)oc23)OC1(C)C	.	.	.	.	/
CCOC(=O)c1ccc2[nH]c3c(c2c1)CCCC3C(=O)OCC (stereo unspecified)	.	.	.	75	.
COc1ccc(CC(=O)Nc2ccc(C(=O)Nc3nccs3)cc2)cc1OC	.	.	.	82.8	63.2
SMILES	TNF death inh	m-calpain inh	HSV augment	zVAD death inh	zVAD necrop conf
COc1ccccc1NS(=O)(=O)c1cccc(C(=O)N/N=C(\C)c2ccc(-n3ccnc3)cc2)c1	.	.	.	76	.
COc1cc2c3c(c1)C(C)CC(C)(C)N3C(=O)C2=O (stereo unspecified)	.	.	.	.	/
CN(CCNC(=O)c1cc2c(=O)n(C)c3ccccc3c2n1C)Cc1ccccc1	.	.	.	.	/
O=C(N/N=C/C(Br)=C/c1ccccc1)c1cccs1	.	.	.	.	/
CCC(=O)NS(=O)(=O)c1ccc(-c2c(-c3ccccc3)noc2C)cc1	/	/	.	/	/
Cc1nn(-c2ccccc2)c(C)c1-c1cc(C(=O)N/N=C/c2cccnc2)[nH]n1	.	.	.	75.4	.
O=C(Cc1ccccc1Cl)Nc1cccc(S(=O)(=O)N2CCOCC2)c1	.	.	.	.	/
Cc1cc(C(=O)COC(=O)c2ccc(O)cc2)c(C)n1Cc1ccco1	.	.	.	75	.
O=C(NCCN1CCCC1)c1ccc2c(=O)n(CCc3ccccc3)c(=O)[nH]c2c1	.	.	.	91.0	.
CC(C)(C)c1ccc(NC(=O)Nc2ccc(OCC(=O)N3CCOCC3)cc2)cc1	.	.	.	80.2	.
Nc1ccccc1Nc1cc(-c2ccccc2)[nH]n1	.	.	/	91	89
Cc1csc(NC(=O)CSc2nsc(SCC(=O)Nc3nc(C)cs3)c2C#N)n1	.	.	.	75.5	53.4
